Screening results from PubChem.
Shown are actives, neighbours in structure and some others; about 22% of the full set was active somewhere.
E-sel TNF inh = blocks E-selectin expression induced by TNF alpha; HUVEC TNFa-induced E-selectin immunofluorescence, high content; inhibition, % at 2 µM; 120,000 compounds, 0.71% hits; AID 1246;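 active means inhibition above the batch mean plus 3 SD, and confirmed as a hit on visual image review, cut at about 43% in these data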
CYP2C19 act = increases human CYP2C19 enzyme activity | recombinant CYP2C19, luciferin-H EGE luminescence; hits give high values; 0 = fully inhibited enzyme, 1 = untreated enzyme | P33261 | activation factor at 5 µM | 96,000 tested, under 10 active | AID 1025;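 active means activation factor of at least 2 at 5 µM in the primary screen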
CYP2C9 activ = activators of human CYP2C9; P11712; activation factor at 5 µM; recombinant CYP2C9, luciferin-H conversion, luminescence; hits give high values; factor 1 = untreated enzyme, 0 = blocked; 96,000 compounds, 1.4% hits; AID 1024;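 active means activation factor of 2 or more for CYP2C9 at a 5 µM dose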
Target sequence (P11712 whole entry, looked up): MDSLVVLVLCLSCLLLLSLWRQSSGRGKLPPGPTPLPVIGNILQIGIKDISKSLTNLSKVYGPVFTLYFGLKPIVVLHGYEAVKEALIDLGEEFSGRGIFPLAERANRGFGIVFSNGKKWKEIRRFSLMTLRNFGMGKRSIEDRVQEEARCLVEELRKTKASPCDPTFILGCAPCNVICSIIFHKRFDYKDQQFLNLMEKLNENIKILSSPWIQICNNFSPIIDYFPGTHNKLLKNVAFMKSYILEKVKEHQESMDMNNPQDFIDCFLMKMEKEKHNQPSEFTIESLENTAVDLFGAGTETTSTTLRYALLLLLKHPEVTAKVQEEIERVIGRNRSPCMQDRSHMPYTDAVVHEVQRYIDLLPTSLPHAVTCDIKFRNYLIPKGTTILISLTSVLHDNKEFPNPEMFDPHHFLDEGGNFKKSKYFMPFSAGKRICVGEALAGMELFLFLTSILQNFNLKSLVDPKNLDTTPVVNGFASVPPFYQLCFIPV
CYP2C19 inh = inhibitors of human CYP2C19 | P33261 | CYP2C19 Supersomes, luciferin-H EGE luminescence, 30 min | inhibition, % at 5 µM | 96,000 compounds, 21% hits;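 active means CYP2C19 inhibition above a set limit at 5 µM in the primary screen, cut at about 50% in these data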
CYP2C9 inhib = blocks human cytochrome P450 2C9; P11712; CYP2C9 Supersomes, luciferin-H conversion, luminescence; inhibition, % at 5 µM; 96,000 compounds, 20% hits;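 active means blocking of liver enzyme CYP2C9 beyond about 50% at 5 µM, limit read from the data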
cytoskel mod = alters cytoskeleton assembly in HUVEC cells; 91,000 compounds, 0.18% hits; AID 836; inhibition, % at 2 µM; HUVEC TNFa F-actin phalloidin imaging, high content;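 active means inhibition above the batch mean plus 3 SD and confirmed as a hit by visual image inspection, cut at about 30% in these data, passing the limit was not always enough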
Numbers stand for hits.

Screening Cc1nn(C(=O)N2CCOCC2)c(C)c1C returned E-sel TNF inh inactive and cytoskel mod inactive.
`Cc1ccc(C)c(S(=O)(=O)Nc2ccccc2C(=O)Nc2ccccc2N2CCOCC2)c1` gave E-sel TNF inh inactive, CYP2C19 act inactive, CYP2C9 activ inactive, CYP2C19 inh 94.3, CYP2C9 inhib 97.1 and cytoskel mod inactive.
For CC(C)NS(=O)(=O)c1ccc(CCC(=O)Nc2ccc3c(c2)OCO3)cc1 the results were E-sel TNF inh inactive, CYP2C19 act inactive, CYP2C9 activ inactive, CYP2C19 inh inactive, CYP2C9 inhib 51.6 and cytoskel mod inactive.
`CNC(=O)NC(=O)CSc1nc2ccccc2n1CCOC` gave E-sel TNF inh inactive, CYP2C19 act inactive, CYP2C9 activ inactive, CYP2C19 inh inactive, CYP2C9 inhib inactive and cytoskel mod inactive.
`CC1CCCN(C(=O)c2ccc3c(=O)n(Cc4ccc5c(c4)OCO5)c(=S)[nH]c3c2)C1` (stereo not drawn) gave E-sel TNF inh inactive, CYP2C19 act inactive, CYP2C9 activ inactive, CYP2C19 inh inactive, CYP2C9 inhib inactive and cytoskel mod inactive.
Screening O=C(Cn1nnc(-c2ccc(Cl)cc2)n1)NCCC1=CCCCC1 returned CYP2C19 act inactive, CYP2C9 activ inactive, CYP2C19 inh 52, CYP2C9 inhib inactive and cytoskel mod inactive.
For CCc1ccccc1N(CC(=O)N/N=C/c1ccc(OC(=O)OC)c(OC)c1)S(C)(=O)=O the results were E-sel TNF inh inactive, CYP2C19 act inactive, CYP2C9 activ inactive, CYP2C19 inh inactive, CYP2C9 inhib 50.0 and cytoskel mod inactive.
`Cc1ccc(C2C(C(=O)O)c3ccccc3C(=O)N2C)c(C)c1` (stereo not drawn) gave E-sel TNF inh inactive.
For COc1cc(Cc2ccc(N)c(OC)c2)ccc1N the results were E-sel TNF inh inactive.
Cc1cc(NC(=O)CCC(=O)N(CC(=O)NC2CCCC2)c2cccc(C)c2C)no1 was read as E-sel TNF inh inactive and cytoskel mod inactive.
For CCc1cc(C=C(Cl)Cl)oc(=O)c1C the results were E-sel TNF inh inactive, CYP2C19 act inactive, CYP2C9 activ inactive, CYP2C19 inh 83 and CYP2C9 inhib inactive.
For CCOC(=O)c1c(-c2ccc(C)cc2)csc1NC(=O)c1cccc(N2C(=O)CCC2=O)c1 the results were E-sel TNF inh inactive.
Screening O=C(CSc1nnc(NCc2ccccc2)s1)c1ccco1 returned E-sel TNF inh inactive, CYP2C19 act inactive, CYP2C9 activ inactive, CYP2C19 inh 61.6, CYP2C9 inhib 81.2 and cytoskel mod inactive.
CCCCn1c(SCC(N)=O)nnc1-c1cc(OC)c(OC)c(OC)c1 was read as E-sel TNF inh inactive, CYP2C19 act inactive, CYP2C9 activ inactive, CYP2C19 inh inactive and CYP2C9 inhib inactive.
For CCOc1ccc(NC(=O)COC(=O)Cc2ccc(S(=O)(=O)N3CCOCC3)s2)cc1 the results were E-sel TNF inh inactive, CYP2C19 act inactive, CYP2C9 activ inactive, CYP2C19 inh inactive, CYP2C9 inhib inactive and cytoskel mod inactive.
For COC(=O)C1=C(C)OC(N)=C(C#N)C1c1cc(C)sc1C (stereo not drawn) the results were E-sel TNF inh inactive, CYP2C19 act inactive, CYP2C9 activ inactive, CYP2C19 inh 87.5, CYP2C9 inhib inactive and cytoskel mod inactive.
Screening CCOc1ccccc1C(=O)NCC(=O)OCc1c(C)noc1C returned E-sel TNF inh inactive.
Screening N#CC1=C(N)N(c2ccccc2)C(c2ccco2)C1(C#N)C#N (stereo not drawn) returned E-sel TNF inh inactive, CYP2C19 act inactive, CYP2C9 activ inactive, CYP2C19 inh inactive and CYP2C9 inhib 53.8.
Cc1ccc(C)n1-n1c(C)nc2scc(-c3ccccc3)c2c1=O was read as E-sel TNF inh inactive, CYP2C19 act inactive, CYP2C9 activ inactive, CYP2C19 inh 72, CYP2C9 inhib 74 and cytoskel mod inactive.
`CS(=O)(=O)N(CC(N)=O)c1ccc(F)c(Cl)c1` gave E-sel TNF inh inactive, CYP2C19 act inactive, CYP2C9 activ inactive, CYP2C19 inh inactive, CYP2C9 inhib inactive and cytoskel mod inactive.
For C=CCN(C(=O)Nc1ccccc1)C1CC(=O)N(c2ccc(OC)cc2)C1=O (stereo not drawn) the results were E-sel TNF inh inactive, CYP2C19 act inactive, CYP2C9 activ inactive, CYP2C19 inh inactive, CYP2C9 inhib inactive and cytoskel mod inactive.
O=C1CSC(c2cn(-c3ccccc3)nc2-c2cccs2)N1Cc1ccccc1 (stereo not drawn) was read as E-sel TNF inh inactive, CYP2C19 act inactive, CYP2C9 activ inactive, CYP2C19 inh inactive and CYP2C9 inhib inactive.
Screening O=C(N/C(=C/C=C/c1ccccc1)C(=O)N1CCCCC1)c1ccc([N+](=O)[O-])cc1 returned E-sel TNF inh inactive.
`CCOc1ccc(S(=O)(=O)NCC2CCCO2)c2cccnc12` (stereo not drawn) gave E-sel TNF inh inactive, CYP2C19 act inactive, CYP2C9 activ inactive, CYP2C19 inh inactive, CYP2C9 inhib inactive and cytoskel mod inactive.
`CN(C)C(=O)c1ccc2c3c(cccc13)CC2` gave E-sel TNF inh inactive.
Screening Cc1cc(C(=O)OCC(=O)Nc2ccc(F)cc2)c(C)o1 returned E-sel TNF inh inactive, CYP2C19 act inactive, CYP2C9 activ inactive, CYP2C19 inh 61, CYP2C9 inhib inactive and cytoskel mod inactive.
For Cc1cccc(NC(=O)CN(C)S(=O)(=O)c2cccs2)c1 the results were E-sel TNF inh inactive, CYP2C19 act inactive, CYP2C9 activ inactive, CYP2C19 inh 80, CYP2C9 inhib inactive and cytoskel mod inactive.
COc1ccc(N(CC(=O)NCc2ccco2)S(=O)(=O)c2ccc(OC)c(OC)c2)cc1 was read as CYP2C19 act inactive, CYP2C9 activ inactive, CYP2C19 inh 100 and CYP2C9 inhib inactive.
CCOc1ccccc1C(=O)OCC(=O)Nc1ncc(C(F)(F)F)cc1Cl was read as E-sel TNF inh inactive, CYP2C19 act inactive, CYP2C9 activ inactive, CYP2C19 inh 92.7 and CYP2C9 inhib inactive.
`Cc1nc2sccn2c1-c1csc(NCc2ccccc2)n1` gave E-sel TNF inh inactive, CYP2C19 act inactive, CYP2C9 activ inactive, CYP2C19 inh 89.6, CYP2C9 inhib 61.6 and cytoskel mod inactive.
For COc1ccc(NC(=O)CSc2ccc3c4c(cccc24)C(=O)c2ccccc2-3)cc1 the results were E-sel TNF inh inactive, CYP2C19 act inactive, CYP2C9 activ inactive, CYP2C19 inh inactive, CYP2C9 inhib 84.4 and cytoskel mod inactive.
For O=C(OCCOc1ccc(Br)cc1)c1cnccn1 the results were E-sel TNF inh inactive, CYP2C19 act inactive, CYP2C9 activ inactive, CYP2C19 inh 62, CYP2C9 inhib inactive and cytoskel mod inactive.
